Laboratory results as given in PubChem BioAssay (NCATS).
Inconclusive results are not listed. Activity calls are given as the source filed them. Unless noted, calls come from the whole dose curve; as a rule, active = well fitted activation curve with a large enough effect; inconclusive = small, poorly fitted or top-dose-only effect; inactive = flat fitted curve, though single readings scatter.

Test system: not listed separately
Assay: qHTS assay for small molecule agonists of the antioxidant response element (ARE) signaling pathway (AID 651741; active = well fitted activation curve with a large enough effect in the signal ratio; the % refers to the signal ratio)
Settings: HepG2 ARE-bla reporter, beta-lactamase FRET ratio, 16 h; series mostly up to 96 µM
How it was run: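 Agonist activity is measured as ARE-driven beta-lactamase expression in a stable HepG2 reporter line, using 16 h compound treatment at 37 C and a FRET substrate fluorescence readout after 2 h.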
Note: % of control where 0% means no effect.

| SMILES | Potency |
| --- | --- |
| CNc1nc(=O)n(C2CCCCC2)c(=O)n1C | inactive |
| C=Cc1ccc(P(c2ccccc2)c2ccccc2)cc1 | inactive |
| CC(=O)N(CCN(C(C)=O)C(C)=O)C(C)=O | inactive |
| CCCC/C=C\CCCCCCCCO | inactive |
| Nc1cc(Cl)nc(C(=O)O)c1Cl | inactive |
| C[Si](Cl)(Cl)[Si](C)(Cl)Cl | inactive |
| CS/C(=N\O)C(=O)N(C)C | inactive |
| Cc1ccc(C(=O)c2ccccc2)cc1 | inactive |

Test system: not listed separately
Assay: qHTS assay for small molecule activators of the p53 signaling pathway (AID 651743; active = well fitted activation curve with a large enough effect in the signal ratio, not every such curve was filed as active; the % refers to the signal ratio)
Settings: HCT-116 p53RE-bla, beta-lactamase FRET ratio, 16 h; activation: stronger effect = higher value
How it was run: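 A beta-lactamase reporter under p53 response element control, stably carried by HCT-116 cells, reported pathway activation. Test compounds were applied for 16 hours at 37 C, and fluorescence was measured 2 hours after adding the B/G FRET substrate.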

| SMILES | activation |
| --- | --- |
| CNc1nc(=O)n(C2CCCCC2)c(=O)n1C | 0.353% (inactive) |
| CCCCCCCC[Si](Cl)(Cl)Cl | 0.514% (inactive) |
| CCCCCCCOC(=O)c1ccccc1C(=O)OCCCCCCC | -3.71% (inactive) |
| CCCCCCCCCCCCCCCCCCN | -1.5% (inactive) |
| CC(=O)N(CCN(C(C)=O)C(C)=O)C(C)=O | 0.892% (inactive) |
| CCCC/C=C\CCCCCCCCO | 0.706% (inactive) |
| Nc1cc(Cl)nc(C(=O)O)c1Cl | 1.21% (inactive) |
| C[Si](Cl)(Cl)[Si](C)(Cl)Cl | 0.0231% (inactive) |
| CCCCCCCCCc1ccccc1 | -0.95% (inactive) |
| CS/C(=N\O)C(=O)N(C)C | -0.3% (inactive) |
| C[Si](Cl)(Cl)c1ccccc1 | -1.52% (inactive) |
| COC(=O)c1c(Cl)nn(C)c1S(=O)(=O)NC(=O)Nc1nc(OC)cc(OC)n1 | -0.555% (inactive) |
| CC1(C)CC(NCCCCCCNC2CC(C)(C)NC(C)(C)C2)CC(C)(C)N1 | -1.03% (inactive) |
| Cc1ccc(C(=O)c2ccccc2)cc1 | 3.79% (inactive) |

Test system: not listed separately
Assay: qHTS assay for small molecule activators of the nuclear factor-kappa B (NF-kB) signaling pathway (AID 651749; active = well fitted activation curve with a large enough effect in the signal ratio; the % refers to the signal ratio)
Settings: NF-kB-bla ME-180 cells, beta-lactamase FRET ratio, 16 h; activation: stronger effect = higher value
How it was run: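 FRET-based beta-lactamase detection in ME-180 cells reports NF-kB response-element-driven transcription following overnight (16 hr) compound treatment.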

| SMILES | activation |
| --- | --- |
| CNc1nc(=O)n(C2CCCCC2)c(=O)n1C | -1.72% (inactive) |
| CCCCCCCC[Si](Cl)(Cl)Cl | -3.66% (inactive) |
| CCCCCCCOC(=O)c1ccccc1C(=O)OCCCCCCC | -1.95% (inactive) |
| C=Cc1ccc(P(c2ccccc2)c2ccccc2)cc1 | 0.802% (inactive) |
| CCCCCCCCCCCCCCCCCCN | 0.495% (inactive) |
| CC(=O)N(CCN(C(C)=O)C(C)=O)C(C)=O | -1.08% (inactive) |
| CCCC/C=C\CCCCCCCCO | -0.809% (inactive) |
| Nc1cc(Cl)nc(C(=O)O)c1Cl | 0.121% (inactive) |
| C[Si](Cl)(Cl)[Si](C)(Cl)Cl | -1.71% (inactive) |
| CCCCCCCCCc1ccccc1 | -0.21% (inactive) |
| CS/C(=N\O)C(=O)N(C)C | -2.88% (inactive) |
| C[Si](Cl)(Cl)c1ccccc1 | 0.494% (inactive) |
| COC(=O)c1c(Cl)nn(C)c1S(=O)(=O)NC(=O)Nc1nc(OC)cc(OC)n1 | -2.65% (inactive) |
| CC1(C)CC(NCCCCCCNC2CC(C)(C)NC(C)(C)C2)CC(C)(C)N1 | -3.22% (inactive) |
| Cc1ccc(C(=O)c2ccccc2)cc1 | 0.979% (inactive) |

Test system: not listed separately
Assay: qHTS assay for environmental chemicals that activate the Aryl hydrocarbon Receptor (AhR) signaling pathway (AID 651777); note: nearly all actives have a fitted effect of over 15% in size
Settings: 1A2-DRE human hepatoma cells, luciferase, 24 h; activation: stronger effect = higher value
How it was run: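 Concentration–response screening used 1,200 1A2-DRE cells per well, 24 hr compound exposure (37 C, 5% CO2), and One-Glo luminescence as the AhR-driven CYP1A2 reporter signal.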

| SMILES | activation |
| --- | --- |
| CNc1nc(=O)n(C2CCCCC2)c(=O)n1C | 2.39% (inactive) |
| CCCCCCCC[Si](Cl)(Cl)Cl | 3.53% (inactive) |
| CCCCCCCOC(=O)c1ccccc1C(=O)OCCCCCCC | -0.336% (inactive) |
| C=Cc1ccc(P(c2ccccc2)c2ccccc2)cc1 | 0.447% (inactive) |
| CCCCCCCCCCCCCCCCCCN | 0.284% (inactive) |
| CC(=O)N(CCN(C(C)=O)C(C)=O)C(C)=O | -3.27% (inactive) |
| CCCC/C=C\CCCCCCCCO | 0.183% (inactive) |
| Nc1cc(Cl)nc(C(=O)O)c1Cl | 1.56% (inactive) |
| C[Si](Cl)(Cl)[Si](C)(Cl)Cl | 0.351% (inactive) |
| CCCCCCCCCc1ccccc1 | 0.637% (inactive) |
| CS/C(=N\O)C(=O)N(C)C | -0.34% (inactive) |
| C[Si](Cl)(Cl)c1ccccc1 | 0.0847% (inactive) |
| COC(=O)c1c(Cl)nn(C)c1S(=O)(=O)NC(=O)Nc1nc(OC)cc(OC)n1 | -1.75% (inactive) |
| CC1(C)CC(NCCCCCCNC2CC(C)(C)NC(C)(C)C2)CC(C)(C)N1 | 0.472% (inactive) |
| Cc1ccc(C(=O)c2ccccc2)cc1 | -0.234% (inactive) |

Molecular target: Peroxisome proliferator-activated receptor alpha (Homo sapiens) (UniProt Q07869)
Assay: qHTS assay for small molecule agonists of the peroxisome proliferator-activated receptor alpha (PPARalpha) signaling pathway (AID 651778)
Settings: PathHunter PPARalpha complementation, chemiluminescence, 6 h; max response: stronger effect = higher value
How it was run: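 Chemiluminescence from complemented enzyme reported PPARalpha activation in cells after 6 hr of compound treatment at 37 C. The detection reagent was incubated for 60 min at room temperature, and compounds were scored as agonists.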

Chain of Peroxisome proliferator-activated receptor alpha (Homo sapiens) (Q07869 whole entry, looked up): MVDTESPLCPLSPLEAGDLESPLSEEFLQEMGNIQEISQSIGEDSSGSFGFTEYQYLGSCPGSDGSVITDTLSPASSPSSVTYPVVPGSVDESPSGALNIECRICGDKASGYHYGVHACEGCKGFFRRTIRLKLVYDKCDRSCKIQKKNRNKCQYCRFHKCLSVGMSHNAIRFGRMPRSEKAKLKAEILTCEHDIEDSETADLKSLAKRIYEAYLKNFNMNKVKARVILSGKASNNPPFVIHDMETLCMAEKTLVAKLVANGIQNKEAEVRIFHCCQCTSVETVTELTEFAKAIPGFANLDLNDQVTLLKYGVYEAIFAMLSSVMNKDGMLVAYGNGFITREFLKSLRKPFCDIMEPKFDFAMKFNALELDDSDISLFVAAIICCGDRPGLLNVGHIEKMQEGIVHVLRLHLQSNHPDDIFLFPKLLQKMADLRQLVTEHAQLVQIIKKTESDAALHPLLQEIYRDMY

| SMILES | max response |
| --- | --- |
| CNc1nc(=O)n(C2CCCCC2)c(=O)n1C | -0.955% (inactive) |
| CCCCCCCC[Si](Cl)(Cl)Cl | -0.623% (inactive) |
| CCCCCCCOC(=O)c1ccccc1C(=O)OCCCCCCC | 0.0123% (inactive) |
| C=Cc1ccc(P(c2ccccc2)c2ccccc2)cc1 | -0.0796% (inactive) |
| CCCCCCCCCCCCCCCCCCN | 0.121% (inactive) |
| CC(=O)N(CCN(C(C)=O)C(C)=O)C(C)=O | 0.299% (inactive) |
| CCCC/C=C\CCCCCCCCO | 2.88% (inactive) |
| Nc1cc(Cl)nc(C(=O)O)c1Cl | -2.9% (inactive) |
| C[Si](Cl)(Cl)[Si](C)(Cl)Cl | -2.05% (inactive) |
| CCCCCCCCCc1ccccc1 | -0.702% (inactive) |
| CS/C(=N\O)C(=O)N(C)C | -1.04% (inactive) |
| C[Si](Cl)(Cl)c1ccccc1 | -2.64% (inactive) |
| COC(=O)c1c(Cl)nn(C)c1S(=O)(=O)NC(=O)Nc1nc(OC)cc(OC)n1 | 0.0687% (inactive) |
| CC1(C)CC(NCCCCCCNC2CC(C)(C)NC(C)(C)C2)CC(C)(C)N1 | -0.876% (inactive) |
| Cc1ccc(C(=O)c2ccccc2)cc1 | -3.56% (inactive) |
